{"source": "PubChem BioAssay (NCI)", "note": "Several values for one entry are separate records, joined by “and”; a condition that tells them apart may be missing. Equal entries are not always repeated. This is part of a sample that, as a whole, favours compounds with a hit. Of some 83,000 tested, about 20% had one in any assay.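 The endpoint reported here, percent growth, reads 100 for growth as untreated, 0 for no net growth and -100 for all cells dead.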 Activity calls are given as the source filed them. The calls were made as follows: active = growth percent below 10; inactive = the rest.", "data": [{"test_system": "SR leukemia", "assay": "NCI-60 one-dose screen, 48 h (100 = growth as untreated, 0 = no growth, -100 = all killed)", "details": "10 µM", "values": [{"smiles": "CCN(Cc1ccccc1)c1ccc(/C=C2\\COc3ccccc3C2=O)cc1", "growth": "67.5% (inactive)"}, {"smiles": "CC(=O)/C=C/c1ccc(OCc2ccc(C(C)(C)C)cc2)cc1", "growth": "65.9% (inactive)"}, {"smiles": "CC(=O)/C=C/c1ccc(N(CCO)Cc2ccc(C(C)(C)C)cc2)cc1", "growth": "83% (inactive)"}, {"smiles": "O=C(/C=C/c1cccc(Oc2ccc(Cl)cc2)c1)c1ccccc1", "growth": "53.5% (inactive)"}, {"smiles": "COc1ccc(C(=O)/C=C/c2ccc(OCc3cccc(C(F)(F)F)c3)c(OC)c2)cc1OC", "growth": "36.8% (inactive)"}, {"smiles": "CC(=O)/C=C/c1ccc(OCc2ccc(Cl)cc2)cc1", "growth": "98% (inactive)"}, {"smiles": "COc1ccc(C(=O)/C=C/c2ccc(OCc3ccc(Cl)cc3)cc2)cc1OC", "growth": "78.2% (inactive)"}, {"smiles": "CC(=O)/C=C/c1ccc(N(C)Cc2ccc(C(C)(C)C)cc2)cc1", "growth": "80.4% (inactive)"}]}, {"test_system": "SR leukemia", "assay": "NCI-60 one-dose screen, 48 h (100 = growth as untreated, 0 = no growth, -100 = all killed)", "details": "10 µM unless noted", "values": [{"smiles": "CCOC(=O)c1ccc(Nc2ncnc3c2cnn3-c2cccc(F)c2)cc1", "growth": "94.7% (inactive)"}, {"smiles": "O=S(=O)(O)c1ccc(N=Nc2ccc(N=Nc3cccc4ccccc34)c(S(=O)(=O)O)c2)cc1", "growth": "99.4% (inactive)"}, {"smiles": "CC[C@@H]1NC(=O)[C@H]([C@H](O)[C@H](C)C/C=C/c2ccc(CN3C(=O)C(C)=C(C)C3=O)cc2)N(C)C(=O)[C@H](C(C)C)N(C)C(=O)[C@H](CC(C)C)N(C)C(=O)[C@H](CC(C)C)N(C)C(=O)[C@@H](C)NC(=O)[C@H](C)NC(=O)[C@H](CC(C)C)N(C)C(=O)[C@H](C(C)C)NC(=O)[C@H](CC(C)C)N(C)C(=O)CN(C)C1=O", "growth": "46.9% (inactive)"}, {"smiles": "COc1nc(=O)n(C2C=CC(=O)O2)cc1F", "note": "(configuration not stated)", "growth": "-19.8% (active)"}, {"smiles": "COc1ccc(-c2csc(NC(=O)CN3CCN(CCO)CC3)n2)cc1NS(=O)(=O)c1cccc2c(N(C)C)cccc12", "growth": "-6.12% (active)"}, {"smiles": "O=C1/C(=C/c2ccc(-c3cccc(C(F)(F)F)c3)o2)SC(=S)N1CCc1ccc(O)cc1", "growth": "32.5% (inactive)"}, {"smiles": "BrC1=C(Br)C(Br)(Br)C(Br)=C1Br", "growth": "9.34% (active)"}, {"smiles": "OCc1cc(CN2CCCCC2)c(O)c2ncccc12", "growth": "27% (inactive)"}, {"smiles": "COc1ccc(C2=C(CN)C(O)NC(=NCC(=O)c3ccc4ccccc4c3)N2)cc1", "note": "(configuration not stated)", "growth": "99.4% (inactive)"}, {"smiles": "N#CSc1c[nH]c2ccc(/C=C/C(=O)/C=C(/C=C/c3ccc4[nH]cc(SC#N)c4c3)OB(F)F)cc12", "growth": "-25.1% (active)"}, {"smiles": "COc1ccc(Oc2nc(Nc3ccc(N4CCOCC4)cc3)ncc2NC(=O)c2cc(OC)cc(OC)c2)cc1", "growth": "34.7% (inactive)"}, {"smiles": "COc1ccc2c(c1)oc1c(C)c3c(c(C)c12)C(=O)N(Nc1ccccc1)C3=O", "growth": "104% (inactive)"}, {"smiles": "COc1ccc(/C=C2/C(=O)N=C3N2NC(c2ccccc2)=CN3c2ccccc2)cc1", "growth": "106% (inactive)"}, {"smiles": "O=C1/C(=C/c2ccccc2[N+](=O)[O-])Cc2ccccc21", "growth": "3.7% (active) and 11.5% (inactive)"}, {"smiles": "COc1ccc2c(c1)CCNC21C(=O)Nc2c(Br)cc(Br)cc21", "note": "(configuration not stated)", "growth": "96.4% (inactive)"}, {"smiles": "O=C(N/N=C/c1ccc(O)cc1O)c1cccc(Nc2ccnc(C(F)(F)F)c2)c1", "growth": "21.7% (inactive)"}, {"smiles": "O=C(c1cccc(Br)c1)N1CCN(c2ccnc3cc(Cl)ccc23)CC1", "growth": "118% (inactive)"}, {"smiles": "CCCCCC#CC1OC23CCCCC2C(C#N)(C(=N)O3)C1(C#N)C#N", "note": "(configuration not stated)", "growth": "87% (inactive)"}, {"smiles": "COc1ccc(-c2c[nH]c(C(=O)O)c2-c2cc(OC)c(OC)c(OC)c2)cc1", "growth": "18.7% (inactive)"}, {"smiles": "NC(N)=NC(N)=NCCCc1ccco1", "growth": "110% (inactive)"}, {"smiles": "CN1Cn2c(ccc2C(F)(F)F)C(=O)CS1(=O)=O", "growth": "109% (inactive)"}, {"smiles": "CCCc1cc(C(N)=S)ccn1", "growth": "104% (inactive)"}, {"smiles": "C#CCn1cnc2cnc(Nc3cccc(NC(=O)CCl)c3)nc21", "growth": "1.67% [6.25 µM] (active)"}, {"smiles": "CC1=C2[C@@H](CC1)[C@]1(C)O[C@@](C3CC3)(C[C@H]1OC(=O)CO)[C@H]2OC(=O)/C=C/c1ccccc1", "growth": "80.4% (inactive)"}, {"smiles": "CCCn1nc(C(=O)N2CCCCC2)c2c1CCC(N1CCC(c3ccncc3)CC1)C2", "note": "(configuration not stated)", "growth": "123% (inactive)"}, {"smiles": "Cc1c(O)c(O)cc2c3c(oc12)CC(c1ccc2c(c1)OCO2)CC3=O", "note": "(configuration not stated)", "growth": "75.6% (inactive)"}, {"smiles": "COc1ccc(Nc2nn3c(SCC(=O)c4ccc(C)cc4)nnc3s2)cc1", "growth": "68.9% (inactive)"}, {"smiles": "N#Cc1c(-c2cccc(F)c2)cc(-c2cccnc2)[nH]c1=O", "growth": "91.3% (inactive)"}, {"smiles": "O=[N+]([O-])c1ccc2[nH]c3nccc(NCc4cccc(Cl)c4)c3c2c1", "growth": "50.5% (inactive)"}]}]}
